Experiments:
[1] = tested on: Vero E6 infected with SARS-CoV-2; test: morphology score (similarity to uninfected cells); higher = more like uninfected cells; conditions: 24 h
[2] = tested on: Vero E6 infected with SARS-CoV-2; test: SARS-CoV-2 infection rate relative to infected DMSO; higher = more infection, active = 60 or less; conditions: 24 h

SMILES | morphology score [1] | SARS-CoV-2 infection rate [2]
c1ccc2c(c1)CN1CCCC1=N2 [desoxypeganine] (10 µM) | 0.169 | 94.5% (inactive)
CNC(=O)c1c(C)oc2cc(Oc3ncnc4cc(OC)c(OC)cc34)ccc12 [fruquintinib] (10 µM) | 0.0139 | 110% (inactive)
NS(=O)(=O)c1cc2c(cc1C(F)(F)F)NC(Cc1ccccc1)NS2(=O)=O (stereo not given) [bendroflumethiazide] (10 µM) | 0.136 | 87.5% (inactive)
Cc1ccc(C(=O)Nc2ccc(CN3CCN(C)CC3)c(C(F)(F)F)c2)cc1C#Cc1cnc2cccnn12 [ponatinib] (10 µM) | 0.435 | 97% (inactive)
CC(=O)OCC(=O)[C@@]1(O)CC[C@H]2[C@@H]3CCC4=CC(=O)CC[C@]4(C)[C@H]3C(=O)C[C@@]21C [cortisone-acetate] (10 µM) | -0.0698 | 87.5% (inactive)
Nc1ncnc2c1ncn2[C@@H]1O[C@H](COP(=O)(O)OP(=O)(O)OP(=O)(O)O)[C@@H](O)[C@H]1O (10 µM) | -0.0072 | 99.5% (inactive)
CC(C)c1cc2c(cc1S(=O)(=O)O)[C@@]1(C)CCC[C@@](C)(C(=O)O)[C@@H]1CC2 [ecabet] (10 µM) | 0.0527 | 102% (inactive)
CN1CCN(CCCCN2C(=O)CN(/N=C/c3ccc(-c4ccc(Cl)cc4)o3)C2=O)CC1 [azimilide] (10 µM) | 0.0199 | 102% (inactive)
Cc1cc(C#N)cc(C)c1Oc1nc(Nc2ccc(C#N)cc2)nc(N)c1Br [etravirine] (10 µM) | 0.364 | 98% (inactive)
CCOC(=O)C1=C(C)NC(C)=C(C(=O)OC)C1c1cccc(Cl)c1Cl (stereo not given) [felodipine] (10 µM) | 0.224 | 112% (inactive)
O=C(O)COCCN1CCN(C(c2ccccc2)c2ccc(Cl)cc2)CC1 (stereo not given) [cetirizine] (10 µM) | 0.153 | 98.2% (inactive)
NC(=O)c1ccc([N+](=O)[O-])cc1Cl [aklomide] (10 µM) | -0.229 | 114% (inactive)
Nc1ncnc2c1ncn2[C@@H]1O[C@H](C[C@@H](N)CC[C@H](N)C(=O)O)[C@@H](O)[C@H]1O [sinefungin] (10 µM) | 0.0839 | 109% (inactive)
CC1(CN2CCC(n3c(=O)[nH]c4ccccc43)CC2)OCc2ccccc2-n2cccc21 (stereo not given) [zaldaride] (10 µM) | -0.152 | 112% (inactive)
O[C@H]1[C@H](O)[C@@H](O)[C@H](O)[C@@H](O)[C@H]1O [inositol] (10 µM) | -0.166 | 95.5% (inactive)
OC1=c2ccccc2=C(NC2CCCCC2)/C1=C\c1ccccc1 (0.833333 µM) | 0.213 | 85.5% (inactive)
O=C1NCCNC1c1cccs1 (stereo not given) [tenilsetam] (10 µM) | 0.095 | 106% (inactive)
CNC(=N)NCCC[C@H](N)C(=O)O [targinine] (10 µM) | 0.0428 | 106% (inactive)
COCCc1ccc(OCC(O)CNC(C)C)cc1 (stereo not given) [metoprolol] (10 µM) | 0.0844 | 101% (inactive)
O=C(Nc1ccc(Cl)cc1)Nc1cccc(-c2cccc(N3CCCC3)n2)c1 (10 µM) | 0.00797 | 92.5% (inactive)
Cc1ncc(C)n2nc([C@@H]3C[C@H]3c3nc4c5cccnc5ccn4c3C)nc12 (10 µM) | -0.0961 | 106% (inactive)
Cc1ccc(C(=O)c2ccc(CC(=O)O)n2C)cc1 [tolmetin] (10 µM) | 0.0813 | 106% (inactive)
O=C(O)C1(C(=O)O)CCC1.[NH2-].[NH2-].[Pt+2] [carboplatin] (10 µM) | -0.0106 | 102% (inactive)
O=[N+]([O-])c1ccc2c(c1)S(=O)(=O)C=C2 [stattic] (0.833333 µM) | 0.148 | 100% (inactive)
C/C=C(/C)C(=O)O[C@H]1[C@H](OC(C)=O)[C@@]2(CO)C(CC1(C)C)C1=CCC3[C@@]4(C)CCC(O[C@@H]5O[C@H](C(=O)O)[C@@H](O[C@@H]6O[C@H](CO)[C@@H](O)[C@H](O)[C@H]6O)[C@H](O)[C@H]5O[C@@H]5O[C@H](CO)[C@@H](O)[C@H](O)[C@H]5O)[C@](C)(CO)C4CC[C@@]3(C)[C@]1(C)C[C@H]2O.C/C=C(\C)C(=O)O[C@H]1[C@H](OC(C)=O)[C@@]2(CO)C(CC1(C)C)C1=CCC3[C@@]4(C)CCC(O[C@@H]5O[C@H](C(=O)O)[C@@H](O[C@@H]6O[C@H](CO)[C@@H](O)[C@H](O)[C@H]6O)[C@H](O)[C@H]5O[C@@H]5O[C@H](CO)[C@@H](O)[C@H](O)[C@H]5O)[C@](C)(CO)C4CC[C@@]3(C)[C@]1(C)C[C@H]2O (stereo not given in full) [escin] (0.833333 µM) | -0.0809 | 118% (inactive)
